Inconclusive results are not listed. Active and inactive are the calls of the source. The calls were made as follows, unless noted: active = hit-call score of the fitted dose curve at least 0.9, where 1 is the maximum; inconclusive = response in the unintended direction; inactive = score below 0.9.
What was measured:
[1] = ATG_TAL_CIS: Attagene CIS-FACTORIAL HepG2 Assay for human TAL Basal Promoter (AID 2282966; active = hit-call score of the fitted dose curve at least 0.9, where 1 is the maximum; inactive = score below 0.9;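 also: background control endpoint measuring basal TAL promoter reporter mRNA not a specific factor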); conditions: HepG2 Attagene cis-factorial TAL promoter reporter; actives raise or lower the signal
Procedure, shortened: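 After 24 hours of chemical exposure, transfected HepG2 cells yielded RNA that was converted to 6-FAM-labelled, HpaI-digested reporter fragments for capillary electrophoresis. Values derive from bidirectional fitting against DMSO controls.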

[2] = ATG_VDRE_CIS: Attagene CIS-FACTORIAL HepG2 Assay for human Vitamin D Receptor Element (VDRE) (AID 2282968; active = hit-call score of the fitted dose curve at least 0.9, where 1 is the maximum; inactive = score below 0.9); conditions: HepG2 VDRE cis-reporter transcription, actives raise or lower the signal
Procedure, shortened: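 Compounds were applied for 24 h to HepG2 cells transfected with promoter-regulated reporter units. Total RNA was reverse-transcribed, and reporter amplicons were fluorescently labelled and sized by capillary electrophoresis.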

[3] = ATG_M_19_TRANS: Attagene TRANS-FACTORIAL HepG2 Assay for M19 Transcription Factor (Internal Marker) (AID 2282974); conditions: HepG2 Attagene TRANS-FACTORIAL M19 internal marker reporter
Procedure, shortened: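 Fluorescence of 6-FAM-labelled reporter cDNA fragments, separated by capillary electrophoresis, served as the readout. These derived from HepG2 cells carrying transfected GAL4-UAS reporter units after 24 h dosing, with DMSO as negative control.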

[4] = ATG_GAL4_TRANS: Attagene TRANS-FACTORIAL HepG2 Assay for GAL4 (Internal Marker) (AID 2282976); conditions: HepG2 Attagene TRANS GAL4 internal marker reporter
Procedure, shortened: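 First, HepG2 cells were transfected with reporter units under GAL4-UAS control. Next, they were treated with chemical for 24 h. Finally, RNA was reverse-transcribed, PCR-amplified, FAM-labelled and resolved by capillary electrophoresis, with induction scored against DMSO.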

[5] = biological target: Glucocorticoid receptor (Homo sapiens) (UniProt P04150); experiment: ATG_GR_TRANS: Attagene TRANS-FACTORIAL HepG2 Assay for human Glucocorticoid Receptor (GR) (AID 2282978); conditions: HepG2 Attagene TRANS GR reporter, mRNA transcription;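 also: activators score as hits since higher reporter transcript over DMSO is fitted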
Procedure, shortened: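 Fluorescent capillary-electrophoresis quantitation of reporter mRNA is the readout, taken 24 h after dosing human HepG2 cells carrying transiently transfected GAL4-UAS reporter units activated by chimeric NR-GAL4 fusions; activity scored as induction over DMSO.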

[6] = biological target: Oxysterols receptor LXR-alpha (Homo sapiens) (UniProt Q13133); experiment: ATG_LXRa_TRANS: Attagene TRANS-FACTORIAL HepG2 Assay for human Liver X Receptor alpha (LXRa) (AID 2282980); conditions: HepG2 Attagene TRANS reporter, LXRa transactivation
Procedure, shortened: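 Transfect HepG2 with GAL4-UAS multiplex reporter constructs (TRANS format, chimeric receptor-GAL4); treat 24 h; extract RNA, reverse-transcribe, PCR-amplify, FAM-label, HpaI-digest; resolve fragments by capillary electrophoresis. Upward response vs DMSO.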

[7] = biological target: Oxysterols receptor LXR-beta (Homo sapiens) (UniProt P55055); experiment: ATG_LXRb_TRANS: Attagene TRANS-FACTORIAL HepG2 Assay for human Liver X Receptor beta (LXRb) (AID 2282981); conditions: HepG2 Attagene TRANS GAL4-LXRb reporter, mRNA
Procedure, shortened: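 Multiplexed reporter assay, HepG2, 24 h dosing. Fluorescence of labelled RT-PCR products after capillary electrophoresis gives transcript level; positive fitting direction relative to DMSO.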

[8] = ATG_M_32_TRANS: Attagene TRANS-FACTORIAL HepG2 Assay for M32 Transcription Factor (Internal Marker) (AID 2282984); conditions: HepG2 Attagene TRANS M32 internal marker reporter
Procedure, shortened: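 Internal-marker readout from a multiplexed transcription reporter panel. HepG2 cells were transfected with GAL4-UAS reporter units, treated 24 hours, and reporter transcript levels determined by fluorescence after RT-PCR and capillary separation.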

[9] = biological target: Transcriptional activator Myb (Homo sapiens) (UniProt P10242); experiment: ATG_Myb_CIS: Attagene CIS-FACTORIAL HepG2 Assay for human Myeloblastosis (Myb) Proto-Oncogene Transcription Factor (AID 2282986; active = hit-call score of the fitted dose curve at least 0.9, where 1 is the maximum; inactive = score below 0.9); conditions: HepG2 Attagene CIS-FACTORIAL Myb reporter transcription; actives raise or lower the signal
Procedure, shortened: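 Reporter transcript levels, quantified by fluorescent RT-PCR and capillary electrophoresis, serve as the read-out. Transfected HepG2 cells carrying cis-promoter reporter units are dosed for 24 hours, and curves are fitted bidirectionally against DMSO controls.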

[10] = biological target: Nuclear respiratory factor 1 (Homo sapiens) (UniProt Q16656); experiment: ATG_NRF1_CIS: Attagene CIS-FACTORIAL HepG2 Assay for human Nuclear Respiratory Factor 1 (NRF1) Orphan Gene (AID 2282987; active = hit-call score of the fitted dose curve at least 0.9, where 1 is the maximum; inactive = score below 0.9); conditions: HepG2 NRF1 cis-element reporter, Attagene multiplex; actives raise or lower the signal
Procedure, shortened: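 Multiplexed cis-reporter assay, HepG2 cells, 24 h treatment. Total RNA → oligo(dT) RT → PCR with reporter-specific primers → 6-FAM primer extension → HpaI cut → CE. Bidirectional fit vs DMSO.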

[11] = biological target: X-box-binding protein 1 (Homo sapiens) (UniProt P17861); experiment: ATG_Xbp1_CIS: Attagene CIS-FACTORIAL HepG2 Assay for human X-box Binding Protein 1 (XBP1) (AID 2282972; active = hit-call score of the fitted dose curve at least 0.9, where 1 is the maximum; inactive = score below 0.9); conditions: HepG2 XBP1 cis-element reporter, Attagene multiplex; actives raise or lower the signal
Procedure, shortened: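 Changes in reporter transcript abundance, read by RT-PCR and capillary electrophoresis, reflect endogenous transcription factor activity. Transfected HepG2 cells received compound for 24 hours; DMSO defined baseline for bidirectional analysis.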

[12] = biological target: Bile acid receptor (Homo sapiens) (UniProt Q96RI1); experiment: ATG_FXR_TRANS: Attagene TRANS-FACTORIAL HepG2 Assay for Farnesoid X Receptor (FXR) (AID 2282979); conditions: HepG2 Attagene TRANS FXR-GAL4 reporter transcription;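 also: hits raise reporter mRNA above DMSO so AC50 marks FXR activation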
Procedure, shortened: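 Transient transfection of HepG2 with multiplexed GAL4-UAS reporter units; exogenous FXR-GAL4 chimera. Dose 24 h → TriZol RNA → oligo(dT) RT → PCR, 6-FAM primer extension, HpaI cut → CE. Gain vs DMSO.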

[13] = ATG_M_06_TRANS: Attagene TRANS-FACTORIAL HepG2 Assay for M06 Transcription Factor (Internal Marker) (AID 2282983); conditions: HepG2 Attagene TRANS M06 internal marker reporter
Procedure, shortened: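 Background control endpoint: reporter mRNA from transiently transfected HepG2 after 24 h dosing, detected by RT-PCR with capillary electrophoresis fluorescence. Analysed for gain versus DMSO.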

[14] = biological target: Nuclear receptor subfamily 1 group I member 3 (Homo sapiens) (UniProt Q14994); experiment: ATG_CAR_TRANS: Attagene TRANS-FACTORIAL HepG2 Assay for human Constitutive Androstane Receptor (CAR) (AID 2282969); conditions: HepG2 Attagene TRANS-FACTORIAL CAR reporter;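 also: activators raise reporter mRNA above DMSO so AC50 marks induction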
Procedure, shortened: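 Transiently transfected HepG2, multiplex TRANS reporters (CAR-Gal4 chimera driving GAL4-UAS reporter). 24 h dosing. Readout: reporter transcript by RT-PCR + capillary electrophoresis, fluorescence intensity; positive direction vs DMSO.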

[15] = biological target: Hepatocyte nuclear factor 4-alpha (Homo sapiens) (UniProt P41235); experiment: ATG_HNF4a_TRANS: Attagene TRANS-FACTORIAL HepG2 Assay for human Hepatocyte Nuclear Factor 4 alpha (HNF4a) (AID 2282982); conditions: HepG2 HNF4a transactivation reporter, mRNA readout
Procedure, shortened: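 Endpoint reflects transcriptional activation of a GAL4-UAS reporter by an HNF4a-GAL4 chimera in transfected HepG2 cells, 24 h post-dosing. Fluorescence from RT-PCR products separated by capillary electrophoresis; DMSO baseline.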

[16] = biological target: Nuclear receptor subfamily 4 group A member 2 (Homo sapiens) (UniProt P43354); experiment: ATG_NURR1_TRANS: Attagene TRANS-FACTORIAL HepG2 Assay for human Nuclear Receptor Related Protein 1 (NURR1) (AID 2282985); conditions: HepG2 Attagene TRANS reporter, mRNA readout
Procedure, shortened: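 Endpoint: reporter mRNA increase relative to DMSO. HepG2 cells transfected with reporter units, treated 24 h; RNA processed by RT-PCR, labelling, HpaI digestion and capillary electrophoresis.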

[17] = biological target: Estrogen receptor (Homo sapiens) (UniProt P03372); experiment: ATG_ERa_TRANS: Attagene TRANS-FACTORIAL HepG2 Assay for human Estrogen Receptor alpha (ERa) (AID 2282970); conditions: HepG2 Attagene TRANS ERa GAL4 reporter, mRNA
Procedure, shortened: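 Liver-derived HepG2 cells expressing chimeric nuclear receptor-Gal4 proteins from transient transfection were exposed for 24 hours. Gain of reporter mRNA signal versus DMSO, read by capillary electrophoresis of FAM-labelled PCR products, was recorded.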

[18] = biological target: Estrogen-related receptor gamma (Homo sapiens) (UniProt P62508); experiment: ATG_ERRg_TRANS: Attagene TRANS-FACTORIAL HepG2 Assay for human Estrogen-Related Receptor gamma (ERRg) (AID 2282977); conditions: HepG2 Attagene TRANS reporter, ERRg transactivation;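 also: hits increase reporter signal over DMSO so potencies reflect activators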
Procedure, shortened: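 Exogenous NR-Gal4 chimera activity measured as reporter transcript induction after 24 h in transiently transfected HepG2 cells. RNA reverse-transcribed, PCR-amplified, 6-FAM-labelled and resolved by capillary electrophoresis; increase over DMSO baseline.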

[19] = biological target: Steroid hormone receptor ERR1 (Homo sapiens) (UniProt P11474); experiment: ATG_ERRa_TRANS: Attagene TRANS-FACTORIAL HepG2 Assay for human Estrogen-Related Receptor alpha (ERRa) (AID 2282971); conditions: HepG2 Attagene TRANS reporter, ERRa transactivation
Procedure, shortened: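 Reporter transcript induction was quantified by RT-PCR and capillary electrophoresis of FAM-labelled, HpaI-cut products after 24 h treatment of HepG2 cells carrying transiently transfected GAL4-UAS reporter units and an exogenous ERRa-Gal4 fusion; activity scored as increase over DMSO.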

Measured: outcome

Bile acid receptor (Homo sapiens), sequence (Q96RI1 whole entry, looked up, the tested form may be a part): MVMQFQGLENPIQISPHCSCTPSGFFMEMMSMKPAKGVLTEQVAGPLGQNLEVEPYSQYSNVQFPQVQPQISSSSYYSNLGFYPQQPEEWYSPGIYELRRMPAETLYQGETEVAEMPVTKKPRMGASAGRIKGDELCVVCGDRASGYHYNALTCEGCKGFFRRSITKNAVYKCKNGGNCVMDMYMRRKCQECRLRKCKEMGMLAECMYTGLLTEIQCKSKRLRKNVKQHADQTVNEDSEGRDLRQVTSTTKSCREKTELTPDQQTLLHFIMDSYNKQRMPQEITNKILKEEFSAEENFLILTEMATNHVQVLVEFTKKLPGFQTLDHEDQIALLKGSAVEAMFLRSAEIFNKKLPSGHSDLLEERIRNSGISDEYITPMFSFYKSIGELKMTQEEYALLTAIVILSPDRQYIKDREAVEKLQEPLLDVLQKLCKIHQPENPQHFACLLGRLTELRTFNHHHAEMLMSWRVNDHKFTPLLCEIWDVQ
Oxysterols receptor LXR-beta (Homo sapiens), sequence (P55055 whole entry, looked up, the tested form may be a part): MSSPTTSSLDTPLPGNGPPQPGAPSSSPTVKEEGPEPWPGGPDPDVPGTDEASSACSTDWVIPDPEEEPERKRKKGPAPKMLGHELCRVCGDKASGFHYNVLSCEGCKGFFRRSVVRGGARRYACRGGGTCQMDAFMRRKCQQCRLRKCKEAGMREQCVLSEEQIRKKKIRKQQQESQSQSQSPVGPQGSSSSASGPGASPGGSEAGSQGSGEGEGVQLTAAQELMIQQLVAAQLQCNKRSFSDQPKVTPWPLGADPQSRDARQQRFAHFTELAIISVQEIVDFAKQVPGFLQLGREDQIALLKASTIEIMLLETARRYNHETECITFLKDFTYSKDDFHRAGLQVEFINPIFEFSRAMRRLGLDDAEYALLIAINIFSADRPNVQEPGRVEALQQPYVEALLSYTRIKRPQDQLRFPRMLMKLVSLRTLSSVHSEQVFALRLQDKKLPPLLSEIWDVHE
Transcriptional activator Myb (Homo sapiens), sequence (P10242 whole entry, looked up): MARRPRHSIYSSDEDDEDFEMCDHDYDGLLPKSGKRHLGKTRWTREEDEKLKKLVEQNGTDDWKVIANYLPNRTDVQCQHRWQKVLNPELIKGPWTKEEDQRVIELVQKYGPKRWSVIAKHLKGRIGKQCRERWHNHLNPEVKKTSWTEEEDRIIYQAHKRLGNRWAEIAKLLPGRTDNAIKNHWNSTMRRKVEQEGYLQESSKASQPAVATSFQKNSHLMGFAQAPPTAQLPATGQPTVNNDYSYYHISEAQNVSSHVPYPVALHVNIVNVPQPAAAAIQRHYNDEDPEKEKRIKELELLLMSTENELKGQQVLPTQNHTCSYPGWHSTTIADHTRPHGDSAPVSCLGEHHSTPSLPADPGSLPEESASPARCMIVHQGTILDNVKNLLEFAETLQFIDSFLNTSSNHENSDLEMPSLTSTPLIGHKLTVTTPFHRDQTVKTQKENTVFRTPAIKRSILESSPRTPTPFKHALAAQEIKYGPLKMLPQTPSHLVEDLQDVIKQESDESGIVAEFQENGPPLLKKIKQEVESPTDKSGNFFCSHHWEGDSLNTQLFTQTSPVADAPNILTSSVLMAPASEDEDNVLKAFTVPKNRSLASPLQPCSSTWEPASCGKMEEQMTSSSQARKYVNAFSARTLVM
X-box-binding protein 1 (Homo sapiens), sequence (P17861 whole entry, looked up): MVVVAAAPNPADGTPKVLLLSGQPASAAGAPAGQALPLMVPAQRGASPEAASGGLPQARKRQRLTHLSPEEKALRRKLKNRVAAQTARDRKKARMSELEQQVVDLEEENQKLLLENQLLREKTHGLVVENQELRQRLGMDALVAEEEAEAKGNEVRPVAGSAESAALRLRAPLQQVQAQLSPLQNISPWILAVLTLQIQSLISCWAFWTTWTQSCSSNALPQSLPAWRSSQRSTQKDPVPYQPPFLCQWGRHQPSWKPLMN
Oxysterols receptor LXR-alpha (Homo sapiens), sequence (Q13133 whole entry, looked up, the tested form may be a part): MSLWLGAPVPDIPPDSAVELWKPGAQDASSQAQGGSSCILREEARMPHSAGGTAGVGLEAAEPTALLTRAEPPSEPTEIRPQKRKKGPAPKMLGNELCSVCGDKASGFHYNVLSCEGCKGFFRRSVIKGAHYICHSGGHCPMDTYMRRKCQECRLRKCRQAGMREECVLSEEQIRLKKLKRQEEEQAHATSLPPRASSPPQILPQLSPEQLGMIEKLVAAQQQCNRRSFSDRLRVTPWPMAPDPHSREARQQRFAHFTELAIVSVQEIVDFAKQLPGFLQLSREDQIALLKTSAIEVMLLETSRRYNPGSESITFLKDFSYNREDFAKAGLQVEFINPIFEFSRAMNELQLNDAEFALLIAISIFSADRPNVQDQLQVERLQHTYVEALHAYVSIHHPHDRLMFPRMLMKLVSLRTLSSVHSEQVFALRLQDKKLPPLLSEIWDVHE
Nuclear respiratory factor 1 (Homo sapiens), sequence (Q16656 whole entry, looked up): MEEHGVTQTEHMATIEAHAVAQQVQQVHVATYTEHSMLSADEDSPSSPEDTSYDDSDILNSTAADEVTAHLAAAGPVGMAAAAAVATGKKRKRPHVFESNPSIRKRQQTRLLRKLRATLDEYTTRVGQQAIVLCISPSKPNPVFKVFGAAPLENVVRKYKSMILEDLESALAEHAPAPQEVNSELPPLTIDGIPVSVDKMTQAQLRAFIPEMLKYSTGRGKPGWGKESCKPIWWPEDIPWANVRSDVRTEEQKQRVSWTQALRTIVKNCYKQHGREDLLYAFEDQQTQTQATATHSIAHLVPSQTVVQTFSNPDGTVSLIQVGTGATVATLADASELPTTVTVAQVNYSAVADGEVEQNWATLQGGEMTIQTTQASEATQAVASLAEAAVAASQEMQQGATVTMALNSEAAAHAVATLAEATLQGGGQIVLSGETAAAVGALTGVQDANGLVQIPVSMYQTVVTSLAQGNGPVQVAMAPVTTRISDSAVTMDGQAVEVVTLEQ
Glucocorticoid receptor (Homo sapiens), sequence (P04150 whole entry, looked up, the tested form may be a part): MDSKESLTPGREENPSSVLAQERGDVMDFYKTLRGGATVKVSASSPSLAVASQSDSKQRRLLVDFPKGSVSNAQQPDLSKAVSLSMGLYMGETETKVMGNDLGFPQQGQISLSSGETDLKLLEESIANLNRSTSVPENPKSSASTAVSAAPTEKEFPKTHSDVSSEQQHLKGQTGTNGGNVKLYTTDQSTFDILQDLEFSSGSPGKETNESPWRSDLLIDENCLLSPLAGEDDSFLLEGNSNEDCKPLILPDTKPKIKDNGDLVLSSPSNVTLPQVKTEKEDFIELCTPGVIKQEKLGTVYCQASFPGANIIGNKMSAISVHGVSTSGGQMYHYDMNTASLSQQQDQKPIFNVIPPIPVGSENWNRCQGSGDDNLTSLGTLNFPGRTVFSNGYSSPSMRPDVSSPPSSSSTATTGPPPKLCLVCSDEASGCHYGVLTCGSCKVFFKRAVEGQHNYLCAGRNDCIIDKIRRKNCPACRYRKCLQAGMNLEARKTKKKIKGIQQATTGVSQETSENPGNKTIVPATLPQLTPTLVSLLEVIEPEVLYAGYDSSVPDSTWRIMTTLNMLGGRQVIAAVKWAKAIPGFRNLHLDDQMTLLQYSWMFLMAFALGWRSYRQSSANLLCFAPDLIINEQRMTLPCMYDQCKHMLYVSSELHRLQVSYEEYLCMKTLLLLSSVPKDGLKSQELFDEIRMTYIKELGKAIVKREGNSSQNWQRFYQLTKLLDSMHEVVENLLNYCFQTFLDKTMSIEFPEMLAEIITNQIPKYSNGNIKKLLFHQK
Hepatocyte nuclear factor 4-alpha (Homo sapiens), sequence (P41235 whole entry, looked up, the tested form may be a part): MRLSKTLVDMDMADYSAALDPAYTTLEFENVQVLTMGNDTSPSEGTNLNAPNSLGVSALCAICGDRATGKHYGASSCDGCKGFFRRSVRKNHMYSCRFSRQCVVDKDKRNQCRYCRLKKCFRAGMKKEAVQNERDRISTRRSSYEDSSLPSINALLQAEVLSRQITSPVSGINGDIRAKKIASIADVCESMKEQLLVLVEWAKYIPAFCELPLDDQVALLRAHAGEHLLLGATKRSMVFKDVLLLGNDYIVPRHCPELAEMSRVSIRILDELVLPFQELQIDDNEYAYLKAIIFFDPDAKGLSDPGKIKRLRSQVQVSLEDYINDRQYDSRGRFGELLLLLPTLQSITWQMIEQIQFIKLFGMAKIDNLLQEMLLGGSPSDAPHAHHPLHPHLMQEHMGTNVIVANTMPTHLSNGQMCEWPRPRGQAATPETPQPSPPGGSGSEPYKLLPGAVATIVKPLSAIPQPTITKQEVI
Nuclear receptor subfamily 4 group A member 2 (Homo sapiens), sequence (P43354 whole entry, looked up): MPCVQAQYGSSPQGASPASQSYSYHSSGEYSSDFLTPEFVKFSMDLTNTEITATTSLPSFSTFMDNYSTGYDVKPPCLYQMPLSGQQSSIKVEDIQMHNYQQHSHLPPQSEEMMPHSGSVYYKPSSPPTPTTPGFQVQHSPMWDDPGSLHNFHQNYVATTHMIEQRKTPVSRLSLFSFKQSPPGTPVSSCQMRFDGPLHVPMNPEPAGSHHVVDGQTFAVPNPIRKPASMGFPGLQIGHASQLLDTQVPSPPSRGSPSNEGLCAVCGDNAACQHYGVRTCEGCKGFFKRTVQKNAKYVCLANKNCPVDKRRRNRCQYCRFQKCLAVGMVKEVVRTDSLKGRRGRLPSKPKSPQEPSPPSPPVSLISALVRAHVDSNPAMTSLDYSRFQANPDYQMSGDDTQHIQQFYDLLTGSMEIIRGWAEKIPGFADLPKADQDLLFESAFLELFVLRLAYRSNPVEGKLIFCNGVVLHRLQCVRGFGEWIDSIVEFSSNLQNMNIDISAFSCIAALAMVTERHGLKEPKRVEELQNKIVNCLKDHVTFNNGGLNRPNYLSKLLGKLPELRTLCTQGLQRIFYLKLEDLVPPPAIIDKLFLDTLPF
Nuclear receptor subfamily 1 group I member 3 (Homo sapiens), sequence (Q14994 whole entry, looked up, the tested form may be a part): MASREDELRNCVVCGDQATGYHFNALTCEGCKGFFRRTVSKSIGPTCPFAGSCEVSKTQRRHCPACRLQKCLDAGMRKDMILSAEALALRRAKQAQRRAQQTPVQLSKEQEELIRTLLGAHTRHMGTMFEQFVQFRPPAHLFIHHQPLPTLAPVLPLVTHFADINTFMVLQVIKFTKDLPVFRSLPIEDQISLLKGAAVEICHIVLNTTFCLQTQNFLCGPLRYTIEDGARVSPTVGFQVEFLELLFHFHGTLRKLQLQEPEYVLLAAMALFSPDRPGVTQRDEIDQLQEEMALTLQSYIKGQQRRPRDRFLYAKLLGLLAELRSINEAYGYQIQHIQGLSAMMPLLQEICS

C=C(C)C(=O)OCCOC(=O)CC(C)=O
inactive: [1] | [2] | [3] | [4] | [5] | [6] | [7] | [8] | [9] | [10]

O=C(O)c1cn(C2CC2)c2cc(N3CCNCC3)c(F)cc2c1=O
inactive: [1] | [11] | [3] | [4] | [12] | [13] | [9]

C=CCOC(=O)CCC1CCCCC1
not listed: [3] | [5] | [7] | [9] | [17] | [18] | [19]
inactive: all other assays above

Cc1ncc([N+](=O)[O-])n1C
not listed: [5] | [6] | [8] | [13] | [15] | [19]
inactive: all other assays above

CC(C)(C)c1cc(CCC(=O)NN)cc(C(C)(C)C)c1O
inactive: [1] | [2] | [19] | [11] | [3] | [4] | [6] | [7] | [9]

Cc1cccc(C)c1[N+](=O)[O-]
inactive: [1] | [2] | [5] | [7] | [15] | [13] | [8] | [10]

Reference: PubChem BioAssay (EPA / NIEHS)
